Bioassay records deposited in PubChem by several laboratories.
PAX8 inh HTS = inhibitors of PAX8-driven TPO luciferase reporter, primary screen, RMG-I cells, single concentration; inhibition, % at 12.6 µM; SteadyGlo, 24 h; AID 652154, 2013; 360,000 compounds, 1.2% hits;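 active = mean replicate inhibition at least 60% with every replicate also reaching 60%; inconclusive = only one of the two criteria is met; inactive = mean below 60% and not all replicates reaching 60%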;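 also: luciferase light reporting Pax8 driven TPO promoter activity; plate controls were median of neutral control wells for no effect and mitoxantrone controls for full effect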
EWS-Fli inh = EWS/Fli-driven NR0B1 reporter inhibitors, primary screen, A673 cells, NR0B1 luciferase, luminescence, MLPCN library; 350,000 compounds, 0.67% hits; viability-normalised; inhibition, % at 12.6 µM;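 active = mean inhibition of at least 50% after viability correction, with every replicate also passing that limit; inconclusive = mean reaches 50% but only one of two replicates passes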;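 also: firefly luciferase signal divided by Alamar Blue viability fluorescence both relative to DMSO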
MITF TRPM1 inh = inhibitors of MITF-dependent TRPM1 promoter reporter, primary screen, cell-based, SK-MEL-5, single point, luciferase; inhibition, % at 12.5 µM; SK-MEL-5 TRPM1 promoter luciferase, 24 h; AID 488899, 2010; 330,000 compounds, 0.83% hits;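 active = mean inhibition across replicates of 60% or more, whatever share of single replicates reaches that level; inconclusive = some that reach 60%, reason not given; inactive = mean inhibition across replicates below 60%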
Shn3 inh set2 = reduction of Shn3 3'UTR firefly luciferase signal, primary screen, Schnurri-3 inhibitor project, cell-based, Clone20 osteoblasts, set 2. Clone20 osteoblast Shn3 3'UTR firefly luciferase, 24 h. inhibition, % at 12.5 µM. 360,000 compounds, 0.52% hits;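 active = mean inhibition of at least 75% with every replicate also reaching 75%; inconclusive = mean inhibition at least 75% but some replicate below; inactive = mean inhibition below 75%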;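 also: 0% = median of neutral control wells and 100% = pilot-screen positive control compound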
ABHD5-PLIN5 inh = ABHD5-PLIN5 interaction inhibitors, primary screen, cell lysate, split luciferase complementation, luminescence; AID 602281, 2012; inhibition, % at 4 µM; 360,000 compounds, 0.78% hits; Perilipin-5 (Homo sapiens) + 1-acylglycerol-3-phosphate O-acyltransferase ABHD5 (Homo …; Split G. princeps luciferase complementation, 4 h;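 active = inhibition above the mean inhibition across every tested compound plus 3 SD, cut at about 22% in these data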;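 also: 0% = DMSO only wells and the 100% control is not disclosed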
Target sequence (Q00G26 whole entry, looked up): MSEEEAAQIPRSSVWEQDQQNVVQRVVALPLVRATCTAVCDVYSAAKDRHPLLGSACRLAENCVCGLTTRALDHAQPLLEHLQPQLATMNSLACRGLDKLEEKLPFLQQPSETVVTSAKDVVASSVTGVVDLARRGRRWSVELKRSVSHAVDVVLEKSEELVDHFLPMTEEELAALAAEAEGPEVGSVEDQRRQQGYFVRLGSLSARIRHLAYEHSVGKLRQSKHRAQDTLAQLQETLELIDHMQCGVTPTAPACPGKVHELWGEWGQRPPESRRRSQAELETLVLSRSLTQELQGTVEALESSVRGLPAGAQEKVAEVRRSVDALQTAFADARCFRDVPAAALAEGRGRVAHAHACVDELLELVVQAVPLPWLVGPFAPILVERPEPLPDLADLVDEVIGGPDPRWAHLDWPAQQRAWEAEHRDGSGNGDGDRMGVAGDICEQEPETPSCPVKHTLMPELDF
Target sequence (Q8WTS1 whole entry, looked up): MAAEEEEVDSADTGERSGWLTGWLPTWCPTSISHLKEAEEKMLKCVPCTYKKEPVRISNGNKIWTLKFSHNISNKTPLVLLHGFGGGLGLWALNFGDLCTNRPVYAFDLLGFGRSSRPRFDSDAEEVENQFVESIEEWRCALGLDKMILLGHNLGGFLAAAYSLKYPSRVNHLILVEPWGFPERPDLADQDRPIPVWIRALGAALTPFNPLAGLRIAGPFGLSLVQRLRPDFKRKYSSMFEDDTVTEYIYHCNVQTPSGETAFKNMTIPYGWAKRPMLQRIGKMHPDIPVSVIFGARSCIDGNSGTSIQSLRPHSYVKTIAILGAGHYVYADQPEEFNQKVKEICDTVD
Peg3 prom inh = Peg3 promoter-driven luciferase inhibitors, primary screen, cell-based, HeLa, luciferase luminescence; inhibition, % at 20 µM; AID 588405, 2011; 360,000 compounds, 1.7% hits; HeLa PEG-Prom luciferase reporter, overnight;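 active = inhibition of at least 50% at 20 µM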
An asterisk follows results filed as active; ! = not active in a repeat. This is a sample that favours compounds with a hit; in the whole collection about 3% have one here.

What do the screens show for `NC(=O)c1cn(C2OC(CO)C(O)C2O)c2ncnc(N)c12` (stereo not given)?
PAX8 inh HTS: 96*; EWS-Fli inh: 55*!; MITF TRPM1 inh: 84*; Shn3 inh set2: 64; ABHD5-PLIN5 inh: 0; Peg3 prom inh: 93*

Results for CNc1ccc2oc(C[C@H]3O[C@@]4(CC[C@H]3C)O[C@H]([C@H](C)C(=O)c3ccc[nH]3)[C@H](C)C[C@H]4C)nc2c1C(=O)O ?
PAX8 inh HTS: 81*; EWS-Fli inh: 43; MITF TRPM1 inh: 102*; Shn3 inh set2: 97*; ABHD5-PLIN5 inh: -23; Peg3 prom inh: 91*

Results for COCC(=O)N1[C@@H]2Cn3c(ccc(C4=CCCC4)c3=O)[C@H]1[C@@H](C(=O)OC)[C@@H]2CO ?
PAX8 inh HTS: -1; EWS-Fli inh: 15

What do the screens show for `Cc1ccsc1/C=C1\C(=O)NC(=S)N(C)C1=O`?
PAX8 inh HTS: -2; EWS-Fli inh: 41; MITF TRPM1 inh: 70*; Shn3 inh set2: 53; ABHD5-PLIN5 inh: 5; Peg3 prom inh: 90*

What do the screens show for `O=C(Cc1ccccn1)N1CC2(C1)[C@H](c1ccccc1)[C@H](CO)N2Cc1ccccn1`?
PAX8 inh HTS: -5; EWS-Fli inh: 1

How did COc1cc2cc(C(=O)N3CC(COS(C)(=O)=O)c4ccc(O)cc43)[nH]c2c(OC)c1OC (stereo not given) do in these assays?
MITF TRPM1 inh: 110*; Shn3 inh set2: 95*; ABHD5-PLIN5 inh: -7; Peg3 prom inh: 99*

Results for COC(=O)C1CN(C#N)N(c2ccc(Cl)cc2)C12c1ccccc1-c1ccccc12 (stereo not given) ?
MITF TRPM1 inh: 98*; Shn3 inh set2: 97*; ABHD5-PLIN5 inh: 74*; Peg3 prom inh: 109*

Results for O=C(CN1CCOCC1)c1ccc2cc[nH]c2c1 ?
PAX8 inh HTS: 11; EWS-Fli inh: -6; MITF TRPM1 inh: -21; Shn3 inh set2: -4; ABHD5-PLIN5 inh: 0; Peg3 prom inh: -21

What do the screens show for `CCCCCn1c(=O)c(C(=O)Nc2cnccn2)c(O)c2ccccc21`?
PAX8 inh HTS: 8; EWS-Fli inh: 3; MITF TRPM1 inh: 66*; Shn3 inh set2: 82; ABHD5-PLIN5 inh: -1; Peg3 prom inh: -13

What do the screens show for `O=C1NC(=O)C(=Cc2ccc(N3CCOCC3)cc2)C(=O)N1`?
PAX8 inh HTS: -18; EWS-Fli inh: -7; MITF TRPM1 inh: -3; Shn3 inh set2: -4; ABHD5-PLIN5 inh: -2; Peg3 prom inh: -2

What do the screens show for `NC(=O)c1c(Br)n(C2OC(CO)C(O)C2O)c2ncnc(N)c12` (stereo not given)?
PAX8 inh HTS: 85*; EWS-Fli inh: 32; MITF TRPM1 inh: 51; Shn3 inh set2: -10; ABHD5-PLIN5 inh: -1; Peg3 prom inh: 44

How did COc1ccccc1CN1[C@H](CO)[C@H](c2ccccc2)C12CN(C(=O)Cc1ccccc1)C2 do in these assays?
PAX8 inh HTS: 35; EWS-Fli inh: -2

How did CC1=CC(C)CC(C)OC(=O)CC(c2ccc(O)cc2)NC(=O)C(Cc2c(Br)[nH]c3ccccc23)N(C)C(=O)C(C)NC(=O)C(C)C1 (stereo not given) do in these assays?
PAX8 inh HTS: 102*; EWS-Fli inh: -25; MITF TRPM1 inh: 81*; Shn3 inh set2: 67; ABHD5-PLIN5 inh: -8; Peg3 prom inh: 76*

Results for COc1ccc(-c2ccc([C@H]3[C@H](CO)N4CCCCN(C(=O)Cc5ccccc5)C[C@@H]34)cc2)cc1 ?
PAX8 inh HTS: -28

How did Cn1cccc1/C=C1\C(=O)NC(=O)N(Cc2ccco2)C1=O do in these assays?
PAX8 inh HTS: 1; MITF TRPM1 inh: -13; Shn3 inh set2: -3; ABHD5-PLIN5 inh: 4; Peg3 prom inh: 22

What do the screens show for `COC(=O)C1=C(c2ccc3ccccc3c2)C[C@@H]2CC[C@H]1N2C(=O)NCC1CC1`?
PAX8 inh HTS: 1; EWS-Fli inh: -1; MITF TRPM1 inh: 6; Shn3 inh set2: 89*; ABHD5-PLIN5 inh: 2; Peg3 prom inh: -6

Results for Cc1cc(C)cc(N2C(=O)NC(=O)/C(=C/c3cccn3-c3ccc(Cl)cc3)C2=O)c1 ?
PAX8 inh HTS: 36; EWS-Fli inh: 32; MITF TRPM1 inh: 51; Shn3 inh set2: 75; ABHD5-PLIN5 inh: 2; Peg3 prom inh: 99*

Results for CN1C(=O)C(=Cc2cn(CC(=O)N3CCCCC3)c3ccccc23)C(=O)N(C)C1=O ?
MITF TRPM1 inh: -13; Shn3 inh set2: -6; ABHD5-PLIN5 inh: 18; Peg3 prom inh: 14

Results for COC(=O)C1=C(c2ccc(F)cc2OCc2ccccc2)C[C@@H]2CC[C@H]1N2C(=O)NCc1ccc(C)cc1 ?
PAX8 inh HTS: 102*; EWS-Fli inh: 2; MITF TRPM1 inh: -1; Shn3 inh set2: -16; ABHD5-PLIN5 inh: -4; Peg3 prom inh: 10

What do the screens show for `CC=Cc1ccc2n(c1=O)C[C@@H]1[C@@H](CO)[C@H](C(=O)O)[C@H]2N1S(=O)(=O)c1ccccc1C` (mixture of isomers)?
PAX8 inh HTS: -6; EWS-Fli inh: -3

How did Cc1ccc(OC(=O)N(C)C[C@@H]2OCc3ccccc3-c3c(n(C)c4ccccc34)C(=O)N([C@@H](C)CO)C[C@H]2C)cc1 do in these assays?
PAX8 inh HTS: 98*; EWS-Fli inh: 24

Results for O=C1CNC[C@H]2[C@H](c3ccc(Br)cc3)[C@H](CO)N12 ?
PAX8 inh HTS: -66; EWS-Fli inh: -9

Results for C[C@]12CC[C@H](O)C[C@@H]1CC[C@@H]1[C@@H]2CC[C@]2(C)C(=O)CC[C@@H]12 ?
PAX8 inh HTS: -11; EWS-Fli inh: -9; MITF TRPM1 inh: -14; Shn3 inh set2: 15; ABHD5-PLIN5 inh: -10; Peg3 prom inh: 10

Results for CCOC(=O)[C@@H]1[C@@H]2NC(=O)N(C)[C@@]1(C)Oc1ccccc12 ?
PAX8 inh HTS: 2; EWS-Fli inh: -4

Results for CN(C)C(=O)O/N=C(\N)COc1ccc(C(C)(C)C)cc1 ?
PAX8 inh HTS: -4; EWS-Fli inh: 57*; MITF TRPM1 inh: -10; Shn3 inh set2: -17; ABHD5-PLIN5 inh: -3; Peg3 prom inh: 107*

How did Cc1cc(/C=C2/C(=O)NC(=O)N(c3ccccc3)C2=O)c(C)n1-c1ccc(F)cc1 do in these assays?
MITF TRPM1 inh: 2; Shn3 inh set2: 15; ABHD5-PLIN5 inh: 6; Peg3 prom inh: -4

What do the screens show for `COC(=O)[C@H]1[C@H](CO)[C@H]2Cn3c(ccc(-c4ccccc4)c3=O)[C@@H]1N2CC1CC1`?
EWS-Fli inh: -3
